# Reference: PubChem BioAssay
# A number with no mark means an inactive call. Active and inactive are the calls of the source. Unless noted, no stated cut-off is given here; in the data, active means inhibition above about 30%; inactive means the rest.
# Experiments:
# [1] = molecular target: Nuclear receptor coactivator 3 (Homo sapiens) (UniProt Q9Y6Q9); assay: NCOA3 GAL4-fusion reporter inhibition – cell-based, luminescence, quadruplicate, confirmation (AID 588792;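 active means mean inhibition over 43.08%, the solvent-only control mean plus 3 SD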;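 further: 0% = DMSO treated cells and 100% = gossypol at 36 µM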); conditions: HEK293 GAL4-SRC3 luciferase reporter, at 3.6 µM, stronger effect = higher value
# Nuclear receptor coactivator 3 (Homo sapiens), sequence (Q9Y6Q9 whole entry, looked up, the tested form may be a part): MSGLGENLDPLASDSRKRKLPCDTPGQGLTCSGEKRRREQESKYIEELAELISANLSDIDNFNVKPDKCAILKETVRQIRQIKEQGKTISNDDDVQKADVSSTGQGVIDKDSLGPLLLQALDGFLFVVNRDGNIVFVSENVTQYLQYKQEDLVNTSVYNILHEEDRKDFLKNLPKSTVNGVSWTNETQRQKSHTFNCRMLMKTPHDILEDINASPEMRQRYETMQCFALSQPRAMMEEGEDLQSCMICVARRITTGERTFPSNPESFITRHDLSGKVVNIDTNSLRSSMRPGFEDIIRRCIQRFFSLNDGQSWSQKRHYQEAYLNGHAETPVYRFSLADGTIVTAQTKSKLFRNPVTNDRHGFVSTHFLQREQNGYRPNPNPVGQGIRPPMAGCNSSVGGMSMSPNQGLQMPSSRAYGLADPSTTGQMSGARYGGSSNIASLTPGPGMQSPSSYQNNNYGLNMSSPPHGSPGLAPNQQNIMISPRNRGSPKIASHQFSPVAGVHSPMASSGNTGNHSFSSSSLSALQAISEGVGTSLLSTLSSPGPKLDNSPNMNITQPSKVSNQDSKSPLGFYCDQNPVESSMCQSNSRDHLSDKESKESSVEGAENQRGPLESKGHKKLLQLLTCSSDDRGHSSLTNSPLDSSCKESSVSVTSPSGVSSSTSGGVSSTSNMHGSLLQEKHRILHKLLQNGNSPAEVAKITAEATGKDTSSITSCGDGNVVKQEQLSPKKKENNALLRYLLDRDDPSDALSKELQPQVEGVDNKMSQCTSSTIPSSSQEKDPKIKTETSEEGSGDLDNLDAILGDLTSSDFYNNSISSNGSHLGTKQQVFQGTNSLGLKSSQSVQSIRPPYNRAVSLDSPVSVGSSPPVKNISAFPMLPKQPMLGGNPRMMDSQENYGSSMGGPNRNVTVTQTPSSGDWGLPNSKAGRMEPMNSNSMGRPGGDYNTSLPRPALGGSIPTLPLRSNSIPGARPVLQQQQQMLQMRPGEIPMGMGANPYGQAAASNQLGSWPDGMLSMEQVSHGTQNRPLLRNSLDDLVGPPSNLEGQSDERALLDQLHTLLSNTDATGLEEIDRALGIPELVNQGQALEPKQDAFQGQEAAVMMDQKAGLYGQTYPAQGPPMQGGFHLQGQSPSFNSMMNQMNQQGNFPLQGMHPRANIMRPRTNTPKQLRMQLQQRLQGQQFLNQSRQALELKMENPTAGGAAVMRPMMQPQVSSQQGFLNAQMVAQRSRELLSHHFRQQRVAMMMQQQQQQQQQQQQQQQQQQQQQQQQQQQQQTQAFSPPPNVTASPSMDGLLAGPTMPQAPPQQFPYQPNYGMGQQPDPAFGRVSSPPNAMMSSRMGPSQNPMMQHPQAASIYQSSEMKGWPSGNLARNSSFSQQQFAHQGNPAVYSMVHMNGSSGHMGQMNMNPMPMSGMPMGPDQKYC
# [2] = tested on: transactivating tegument protein VP16 (Human herpesvirus 1), Gal4-VP16 luciferase reporter; assay: repression of VP16-driven luciferase reporter – cell-based, luminescence, high throughput, counter-screen for SRC3 inhibitor project (AID 588794); conditions: mammalian cells, at 3.6 µM, stronger effect = higher value
Compound,inhibition [1],inhibition [2]
COC(=O)c1ccccc1NC1=C/C(=N\S(=O)(=O)c2cccs2)c2ccccc2C1=O,2.2%,6.65%
COc1cc(C=CC(=O)c2ccccc2)cc(OC)c1OC,28.4%,30.1% (active)
Nc1[nH]nc2nc(-c3ccccc3)[nH]c(=O)c12,-11.1%,-4.28%
Cn1ncc2c(O/N=C(\N)c3ccc(C(F)(F)F)cc3)ncnc21,-12.9%,1.06%
CC(=O)c1c(C)[nH]c(C(=O)OCC(=O)Nc2ccc(C)cc2[N+](=O)[O-])c1C,32.4%,52.8% (active)
COc1ccc(CCN2C(=O)c3cccc4c(C(=O)N5CCCCC5)ccc(c34)C2=O)cc1OC,-2.54%,3.93%
Nc1ncnc(Sc2ccc(Cl)cc2)c1[N+](=O)[O-],13.4%,9.09%
COc1cccc(/C=N/Nc2nc3ccccc3n3cnnc23)c1O,13.4%,1.79%
O=C(Nc1ccc(N2CCN(c3ncccc3C(F)(F)F)CC2)nc1)c1cccs1,-7.92%,7.03%
CCc1ccc(NC(=O)c2cnc(N3CCN(c4ccccn4)CC3)c3ccccc23)cc1,18.1%,42% (active)
CCSc1ccccc1C(=O)NCc1ccc2c(c1)OCO2,1.07%,-10.1%
CCCCNS(=O)(=O)c1ccc(S(=O)(=O)NCc2ccncc2)cc1,16.5%,25.1%
CCc1ccc(/C=C/c2c([N+](=O)[O-])c(=O)n(C)c(=O)n2C)cc1,39.7%,41.3% (active)
Cc1nn(C)c(C)c1CN(C)C(=O)c1cnn2c1NC(c1ccccc1)CC2C(F)(F)F (stereo not given),21.2%,3.17%
O=[N+]([O-])c1cc(S(=O)(=O)NCCN2CCOCC2)ccc1Sc1nnnn1-c1ccccc1,12.9%,-10.3%
Cc1nc(SCC(=O)NNC(=O)c2ccc(F)cc2)c2ccccc2n1,-5.28%,-10.9%
Cc1ccc(S(=O)(=O)CCC(=O)N2CCN(c3ccc(Cl)cc3)CC2)cc1,-1.83%,2.47%
Cc1ccc(-n2cccn2)c(CN2CCCC(C(=O)c3sccc3C)C2)c1 (stereo not given),18.9%,32.1% (active)
CCc1nc2ccccc2c(C(=O)OCC(=O)Nc2cccc(S(=O)(=O)N3CCOCC3)c2)c1C,1.17%,8.71%
CCn1nc(C(=O)OCC(=O)c2ccc3c(c2)OCCO3)c2ccccc2c1=O,-13.9%,-5.51%
CN(C)c1cc[n+](CC(=O)Nc2ccc(Oc3ccccc3)cc2)cc1,15.7%,20.2%
COc1ccccc1NC(=O)Nc1nnc(Cc2ccccc2F)s1,5.82%,20.4%
COc1ccccc1OCC(=O)NNC(=O)C1CCN(c2ncnc3sc(C)c(C)c23)CC1,3.67%,0.76%
CC(=O)c1c(O)cc2c3c1OC(C)(C)C1CCC(C)(CC31)O2 (stereo not given),46.2% (active),30.9% (active)

Compound,inhibition [1],inhibition [2]
C=C(C)COc1ccc(-c2[nH]ncc2-c2ccc(OC)cc2)c(O)c1,7.89%,14.5%
Nc1nc2c(F)cccc2s1,-3.71%,0.2%
Cc1ccc(N/C(N)=N/c2nc(C)cc(C)n2)cc1,-9.39%,-6.71%
CCC(O)CC(C(=O)NNc1ccccc1)C(=O)NNc1ccccc1 (stereo not given),-2.21%,11.1%
COc1ccc(CN2C(=O)c3cccnc3C2=O)cc1S(=O)(=O)NCc1ccccc1,8.01%,-6.65%
COC(=O)c1ccc(NC(=O)Cn2c(-c3nonc3N)nc3ccccc32)cc1,17%,3.85%
CC(=O)c1cccc(NC(=O)Nc2ccc3c(c2)N(C)C(=O)CS3)c1,32.7%,3.54%
CCOc1ccc(OCC)c(NC(=O)CN(C)S(=O)(=O)c2cccc3nsnc23)c1,1.36%,0.62%
CCOc1ccccc1/C=C/c1onc(C)c1S(=O)(=O)N1CCC(C(=O)N(CC)CC)CC1,5.63%,3.37%
COc1ccc(C(CNC(=O)C(C)(C)Oc2ccc(Cl)cc2)N2CCCCC2)cc1 (stereo not given),11.2%,2.63%
Cc1cc(=O)oc2cc(NC(=O)COc3cccc(C(F)(F)F)c3)ccc12,7.34%,-7.4%
O=C(NNc1ccc(O)cc1)c1ccc(Br)cc1,31.5%,63.4% (active)
CC(C)(C)CNC(=O)[C@]1(C)CCC[C@@]2(C)C3CC[C@@]4(C)C[C@]3(CCC21)CC4=O (stereo not given in full),9.18%,17.9%
COc1ccc(C)cc1NC(=O)c1nnn(Cc2cccc(F)c2)c1N,22.3%,26.1%
O=C(N/N=C/c1c(O)ccc2ccccc12)c1ccc(CO)nc1,26.3%,41.3% (active)
COc1c(Cl)cc(Cl)cc1/C=C/C(=O)c1ccc(NC(=O)c2cccs2)cc1,48.7% (active),26.6%
COc1cc(/C=C(/C(=O)c2cccs2)c2nc3ccccc3[nH]2)cc(OC)c1O,31.4%,12.1%
COc1cccc(N2CCN(CC(=O)Nc3ccccc3C(=O)NCc3ccccc3)CC2)c1,-32.3%,7.53%
COC(=O)c1ccccc1-c1ccc(C(c2c(C)[nH][nH]c2=O)c2c(C)[nH][nH]c2=O)o1,22.8%,-7.34%
O=C(c1ccc(S(=O)(=O)Cc2cc(F)ccc2F)c([N+](=O)[O-])c1)N1CCCCC1,-2.8%,-0.48%
COc1ccc(CCNC(=O)COC(=O)Cc2cccc3ccccc23)cc1,-2.4%,-9.98%
OCCNCCOc1ccc(Cl)c(Cl)c1,5.72%,2.08%
CCOC(=O)CN(C(=O)COc1nc(C)cc(C)c1C#N)c1ccc(Cl)cc1,4.25%,1.1%
Cc1ccnc(OC(C(=O)O)C(OCc2ccccc2)(c2ccccc2)c2ccc(C(F)(F)F)cc2)n1 (stereo not given),8.84%,12.4%

Compound,inhibition [1],inhibition [2]
COc1ccc(CNS(=O)(=O)c2ccc3c(c2)N(C(C)=O)CC(C)S3)cc1 (stereo not given),7.83%,11.6%
CCOC(=O)c1c(NC(=S)N2CCN(C)CC2)sc2c1CCN(C(=O)OCC)C2,35.5%,40.1% (active)
O=C(NCCNc1ccc([N+](=O)[O-])cc1C(F)(F)F)c1cccc(F)c1,15.4%,12.6%
CCN(CC(=O)Nc1ccccc1C(F)(F)F)C(=O)c1ccc(N2C(=O)CCC2=O)cc1,-1.4%,2.68%
Cc1ccc(S(=O)(=O)N2C[C@H]3C(=O)C[C@@H](c4ccccc4)N(S(=O)(=O)c4ccc(C)cc4)[C@H]3C[C@H]2c2ccccc2F)cc1,6.96%,2.52%
COc1ccc(N2CC(C(=O)N/N=C/c3ccccc3)CC2=O)cc1 (stereo not given),5.28%,-0.56%
CC(C(=O)N1c2ccccc2Sc2ccccc21)n1nnc(-c2cccs2)n1 (stereo not given),2.33%,6.84%
Cc1cc(C(=O)Nc2ccncc2)c(C)o1,8.35%,-9.44%
O=C(Cc1ccccc1)Nc1cc(Cl)ccc1Sc1ccccc1,2.36%,5.41%
CC(C)(Sc1cc(C(C)(C)C)c(O)c(C(C)(C)C)c1)Sc1cc(C(C)(C)C)c(O)c(C(C)(C)C)c1,15.9%,-0.87%
COC(=O)c1c(NC(=O)c2ccccc2)sc(C(N)=O)c1C,26.7%,55.4% (active)
COc1ccc2[nH]c(C(=O)N/N=C/c3ccc(O)cc3O)cc2c1,54.5% (active),45.9% (active)
C/C(=N\NC(=S)Nc1cc(S(=O)(=O)N2CCOCC2)ccc1Cl)c1ccccc1F,31.8%,28.8%
CC12CN3CC(C)(CN(C1)C3c1ccccc1F)C2 (stereo not given),2.53%,4.18%
O=C(Cc1ccccc1)N/N=C/c1cc(Br)cc(Cl)c1O,19.8%,16.4%
Cc1c(P(=S)(c2ccccc2)c2ccccc2)[n+]2ccccc2n1CCc1ccccc1,25.9%,22%
Cc1nc(Nc2ccc3c(c2)OCCO3)c2nnn(Cc3ccccc3Cl)c2n1,22.1%,-3.54%
Cc1ccc(S(=O)(=O)NC(=O)c2cc(C)n(-c3ccccc3)c2C)cc1,-1.88%,-1.79%
N#CCc1ccc(NC(=O)c2ccc(S(=O)(=O)N3CCOCC3)cc2)cc1,-11.6%,-6.42%
O=C(CN1CC(c2ccccc2)CC1=O)N/N=C/c1cc(Br)ccc1O (stereo not given),15.1%,10.9%
CC[N+](CC)(CC)CCOc1ccc(/C=C/c2ccccc2)cc1,3.27%,5.91%
CCC(C)c1ccc(NC(=S)N2CCN(C(=O)C3CCCO3)CC2)cc1 (stereo not given),8.54%,-1.88%
